Our source for the activation values is PubChem BioAssay AID743398 (Broad Institute, 2014).

Out of some 300,000 compounds screened, about 3,600 (1.2%) were called active. Cut-off read from the data, not from the text of the source: active = activation above about 30% (passing the limit was not always enough); inconclusive = no clear call, values can overlap the other calls. For the sample, actives were picked, then their nearest neighbours and some compounds at random.

The experiment in a line: activation of beta-catenin signaling reporter – cell-based, plate reader, single point, primary screen (AID 743398).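 Note: 0% = neutral control wells and 100% = positive control wells.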 The note with it: Wnt/beta-catenin reporter cell assay, activator, at 9.35 µM, stronger effect = higher value.
Turning to `O=C(O)c1cc([N+](=O)[O-])c(Nc2cccc3ccccc23)c([N+](=O)[O-])c1`, the activation was 0.153% (inactive).

Consider `COc1cccc(C(=O)Nc2ccc(N3CCN(C(=O)c4ccco4)CC3)cc2)c1`, for which the activation is -1.7% (inactive).

For the molecule `CC(NC(=O)Nc1ccc2c(c1)OCO2)c1ccncc1` (configuration not stated), the activation was 9.83% (inactive).

Consider `Nc1ccc(N=Nc2ccccc2Cl)c(N)n1`, for which the activation is 37.3% (active).

For `CS(=O)(=O)/C(C#N)=C/c1cccn1S(=O)(=O)c1ccc([N+](=O)[O-])cc1`, the activation is -1.05% (inactive).

On to `CSCCC(NC(=O)COc1ccccc1)C(=O)N1CCN(c2cccc(C(F)(F)F)c2)CC1` (configuration not stated), for which the activation was -3.61% (inactive).

In the case of `O=C(NCCc1c[nH]c2ccccc12)c1cc2ccccc2oc1=O`, the activation was 40.4% (active).

For `CC(C)(C)Cc1c(C2CCCCC2)nc2ccc(Br)cn12`, the activation is -1.26% (inactive).

For `CCOc1cccc2cc(C(=O)OCC(=O)Nc3c(C)cccc3CC)c(=O)oc12`, the activation was 8.56% (inactive).

For `CC(C)NC(=O)N1Cc2cc(C(=O)NCC(F)(F)F)nc(-c3cccc(-c4cc5ccccc5o4)c3)c2[C@@H]1CCO`, the activation is -2.74% (inactive).

Turning to `CN(C(=O)CN1CCN(c2cc(-c3ccc(OCc4ccccc4)cc3)ncn2)CC1)c1ccccc1`, the activation is -1.53% (inactive).

For `C[C@@H]1Cn2cnc(C(=O)Nc3ccc(CNC(=O)OC(C)(C)C)cc3)c2C(=O)N1`, the activation was -0.752% (inactive).

In the case of `CN(Cc1ccc(C(F)(F)F)cc1)C(=O)[C@H]1O[C@@H](n2cnc3c(N)ncnc32)[C@H](O)[C@@H]1O`, the activation is -3.24% (inactive).

Take `O=C(COc1ccc([N+](=O)[O-])cc1)Nc1ccc(N2CCCC2)cc1`: the activation is -2.41% (inactive).

With `O=C1Oc2ccccc2C(=O)/C1=C/c1ccccc1O`, the activation is -4.19% (inactive).

On to `CC(=O)c1ccc(S(=O)(=O)NCC2CCN(C(=O)C(=O)c3cccs3)CC2)cc1`, for which the activation was -0.884% (inactive).

As for `CCOc1ccc2nc(NC(=O)c3cc([N+](=O)[O-])ccc3N3CCOCC3)sc2c1`, the activation is -0.111% (inactive).

Turning to `CC(C)CNC(=O)c1cc(-c2ccc(Br)cc2)on1`, the activation was 26.3% (inactive).

On to `COC(=O)C1=C(C)N(Cc2ccc(C(F)(F)F)cc2)C(=NCc2ccccc2)NC1c1ccccc1C(F)(F)F` (configuration not stated), for which the activation was -11.5% (inactive).

Take `CCc1cc(-c2nnn(CCC3COCCO3)c2CC)ccc1-c1cn(Cc2ccc3ccccc3c2)nn1` (configuration not stated): the activation is -3.93% (inactive).

For `O=C(c1ccc(F)cc1)n1c(=S)nc2ccccn21`, the activation was 55.5% (active).

With `CCNc1nc(-c2cc3ccccc3o2)cs1`, the activation is 55.9% (active).

On to `CCN(CCn1cccn1)Cc1cn[nH]c1-c1ccc(OC)cc1F`, for which the activation is 33.5% (active).

Turning to `O=C(N/N=C/c1ccc(O)cc1)/C(=C/c1ccc([N+](=O)[O-])cc1)NC(=O)c1ccccc1`, the activation was 0.356% (inactive).

Consider `Cn1c(CNC(=O)c2ccccc2F)nnc1SCc1ccc(F)cc1`, for which the activation is -0.026% (inactive).

In the case of `O=[N+]([O-])c1ccc(Sc2n[nH]c(-c3ccco3)n2)nc1`, the activation is -0.107% (inactive).

`COc1ccc(CC(N)c2csc(NC(=O)Nc3ccc(C(C)C)cc3)n2)cc1` (configuration not stated): the activation is 0.986% (inactive).

For `COc1ccc(-c2[nH]ncc2CN(C)Cc2cc(C)[nH]n2)c(F)c1`, the activation is -0.792% (inactive).

On to `COc1ccc(N2C(=O)c3ccccc3NC2c2ccc(OC)c(CN3CCOCC3)c2)cc1` (configuration not stated), for which the activation is 7.45% (inactive).

On to `CCc1nc2c(OCCOc3ccccc3)cccn2c1N(C)C(=O)c1ccccc1F`, for which the activation was -2.42% (inactive).

For `O=C(NCCOc1ccccc1)N1[C@H]2CC[C@@H]1C=C(c1ccc(F)cc1OCc1ccccc1)C2`, the activation was -5.01% (inactive).

Turning to `COC(=O)C1=C(C)N(Cc2ccccc2C(F)(F)F)C(=NCC2CC2)NC1c1cccc(Cl)c1` (configuration not stated), the activation is -1.87% (inactive).

Consider `NS(=O)(=O)c1cccc(NC(=O)CN2CCCc3ccccc32)c1`, for which the activation is -1.12% (inactive).

Turning to `O=C(CSC(=S)N1CCCCC1)c1c(F)cccc1F`, the activation is 58.4% (active).

As to `COc1ccc(Cl)cc1S(=O)(=O)N1CCC(O)(c2ccc(Cl)cc2)CC1`, the activation was 61.9% (active).

For `CC1=C(C(=O)N2CCOCC2)CC(CC(=O)NCC2CCCCC2)C(=O)N1Cc1ccc(F)cc1` (configuration not stated), the activation was -1.2% (inactive).

As for `O=C(C(=O)N1CCC(c2ccccc2)CC1)c1ccccc1`, the activation is -2.25% (inactive).

In the case of `CN(C)c1ccc(C2Nc3ccccc3C(=O)N2NS(=O)(=O)c2ccccc2)cc1` (configuration not stated), the activation was -0.625% (inactive).

Take `CCOC(=O)N1CCN(C(=O)C[C@@H]2C[C@@]3(C(=O)OC)CC(C)(C)CC=C3N(Cc3ccco3)C2=O)CC1`: the activation is 0.171% (inactive).

In the case of `O=C(c1ccccc1)N1N=C(c2ccccc2O)CC1c1ccc(Br)cc1` (configuration not stated), the activation was -1.76% (inactive).

On to `Cc1cc(=O)oc2c3c(cc(OCC(=O)NCC(O)c4ccccc4)c12)OC(C)(C)CC3` (configuration not stated), for which the activation is -1.47% (inactive).

With `COc1cccc(C(NC(C)=O)c2nc(-c3cnc4ccccc4c3)cs2)c1` (configuration not stated), the activation is -0.125% (inactive).

As to `COc1cccc(-c2cnc3c(NC(C)=O)cc(-c4cccc(NC(C)=O)c4)cn23)c1`, the activation was -2.59% (inactive).

With `CCCCN1Cc2c(nc3cc(-c4ccccc4)[nH]n3c2=O)C1=O`, the activation was 0.267% (inactive).

Turning to `NC(=O)CSc1nnc(NC(=O)c2ccc3ccccc3c2)s1`, the activation is 39.8% (active).

For the molecule `CC(C)(C)C1CCC(=O)N2CCC[C@]2(c2ccccc2)C1` (some centres not stated), the activation is -2.76% (inactive).

Take `O=C1Nc2ccccc2C1=NN=Cc1ccco1`: the activation was 0.126% (inactive).

Take `CCOC(=O)C1=C(C)NC(SC)=NC1c1ccccc1` (configuration not stated): the activation was -2.32% (inactive).

With `O=C(c1ccc(Cl)cc1)n1cnc2ccccc21`, the activation was 0.992% (inactive).

Regarding `COc1ccc(SSc2ccc(OC)cc2C(=O)O)c(C(=O)O)c1`, the activation is -2.15% (inactive).

In the case of `COc1cccc(OCC(=O)Nc2ccccc2C(N)=O)c1`, the activation was 39.1% (active).

On to `COc1ccc(C2Nc3ccccc3C(=O)N2c2ccc(Cl)cc2)cc1Cn1cc([N+](=O)[O-])cn1` (configuration not stated), for which the activation was 63.8% (active).

As for `COc1ccc(CCNC(=O)CSc2nc(-c3ccc(OC)c(OC)c3)ccc2C#N)cc1`, the activation was -3.46% (inactive).

With `COc1ccc(Nc2ccc3ccccc3c2)cc1`, the activation was 50.4% (active).

Regarding `O=C(Cc1ccc([N+](=O)[O-])cc1)NCCS(=O)(=O)N1CCN(c2ccccc2)CC1`, the activation was -2.6% (inactive).

`C=CCN=C1NC(c2cccc(C(F)(F)F)c2)C(C(=O)OC)=C(C)N1C` (configuration not stated): the activation is 1.05% (inactive).

For `COC(=O)c1ccc2nc(-c3ccc(OC)c(OC)c3)c(Cc3ccccc3)n2c1`, the activation was -2.38% (inactive).
